PubChem BioAssay (EPA / NIEHS)
Values joined by “and” are separate entries in the source; they are usually repeats but may differ in a detail not shown here. Equal entries are not always repeated. Records with an inconclusive call do not appear. A structure can be active in one record and inactive in another. Active and inactive are the calls of the source. Rule for the calls, unless noted: active = hit-call score of the fitted dose curve at least 0.9, where 1 is the maximum; inconclusive = response in the unintended direction; inactive = score below 0.9.

Legend:
[1] = ATG_TCF_b_cat_CIS: Attagene CIS-FACTORIAL HepG2 Assay for human T-Cell-Factor with beta-catenin (TCF/b-cat) (AID 2282965; active = hit-call score of the fitted dose curve at least 0.9, where 1 is the maximum; inactive = score below 0.9); conditions: HepG2 TCF/beta-catenin cis-reporter transcription, actives raise or lower the signal
In short: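 Measured: reporter mRNA in HepG2 transiently transfected with cis-promoter reporter units, 24 h after chemical addition. Fitting was bidirectional, DMSO as negative control.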

[2] = ATG_TAL_CIS: Attagene CIS-FACTORIAL HepG2 Assay for human TAL Basal Promoter (AID 2282966; active = hit-call score of the fitted dose curve at least 0.9, where 1 is the maximum; inactive = score below 0.9;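 note: background control endpoint measuring basal TAL promoter reporter mRNA not a specific factor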); conditions: HepG2 Attagene cis-factorial TAL promoter reporter; actives raise or lower the signal
In short: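 In this cell-based multiplex, HepG2 liver cells bearing cis-promoter reporter constructs are dosed for 24 hours. Total RNA is reverse-transcribed and amplified, labelled fragments are sized by capillary electrophoresis, and signal changes are fitted bidirectionally versus DMSO.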

[3] = ATG_TGFb_CIS: Attagene CIS-FACTORIAL HepG2 Assay for human Transforming Growth Factor (TGF) (AID 2282967; active = hit-call score of the fitted dose curve at least 0.9, where 1 is the maximum; inactive = score below 0.9); conditions: HepG2 Attagene CIS TGFb reporter, mRNA transcription; actives raise or lower the signal
In short: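 HepG2 cells transiently transfected with cis-promoter-driven multiplexed reporter units; 24 h compound exposure. Reporter mRNA measured by RT-PCR, 6-FAM labeling, HpaI digestion and capillary electrophoresis; bidirectional fit versus DMSO baseline.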

[4] = biological target: Estrogen receptor (Homo sapiens) (UniProt P03372); assay: ATG_ERa_TRANS: Attagene TRANS-FACTORIAL HepG2 Assay for human Estrogen Receptor alpha (ERa) (AID 2282970); conditions: HepG2 Attagene TRANS ERa GAL4 reporter, mRNA
Chain of Estrogen receptor (Homo sapiens) (P03372 whole entry, looked up, the tested form may be a part): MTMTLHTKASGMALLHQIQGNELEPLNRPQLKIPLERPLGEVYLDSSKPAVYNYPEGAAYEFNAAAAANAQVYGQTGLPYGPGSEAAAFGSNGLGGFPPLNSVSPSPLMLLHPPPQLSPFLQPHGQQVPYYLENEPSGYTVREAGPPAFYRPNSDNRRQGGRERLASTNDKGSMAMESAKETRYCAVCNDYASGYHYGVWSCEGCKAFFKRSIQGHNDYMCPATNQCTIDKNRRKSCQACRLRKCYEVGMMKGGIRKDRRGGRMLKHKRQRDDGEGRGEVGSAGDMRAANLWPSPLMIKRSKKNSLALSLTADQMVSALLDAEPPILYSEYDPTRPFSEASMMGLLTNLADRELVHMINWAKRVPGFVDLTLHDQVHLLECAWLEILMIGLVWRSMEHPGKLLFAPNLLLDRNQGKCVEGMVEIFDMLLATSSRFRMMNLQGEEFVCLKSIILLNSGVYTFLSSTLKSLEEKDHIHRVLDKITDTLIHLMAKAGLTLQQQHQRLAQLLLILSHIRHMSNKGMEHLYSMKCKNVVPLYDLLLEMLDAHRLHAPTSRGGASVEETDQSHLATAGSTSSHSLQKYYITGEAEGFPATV
In short: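 After 24 h of compound treatment, RNA from HepG2 cells bearing transfected GAL4-UAS reporter constructs is converted to cDNA, amplified and fluorescently labelled. Capillary electrophoresis resolves the ERa-linked reporter; DMSO serves as negative control.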

[5] = biological target: X-box-binding protein 1 (Homo sapiens) (UniProt P17861); assay: ATG_Xbp1_CIS: Attagene CIS-FACTORIAL HepG2 Assay for human X-box Binding Protein 1 (XBP1) (AID 2282972; active = hit-call score of the fitted dose curve at least 0.9, where 1 is the maximum; inactive = score below 0.9); conditions: HepG2 XBP1 cis-element reporter, Attagene multiplex; actives raise or lower the signal
Chain of X-box-binding protein 1 (Homo sapiens) (P17861 whole entry, looked up): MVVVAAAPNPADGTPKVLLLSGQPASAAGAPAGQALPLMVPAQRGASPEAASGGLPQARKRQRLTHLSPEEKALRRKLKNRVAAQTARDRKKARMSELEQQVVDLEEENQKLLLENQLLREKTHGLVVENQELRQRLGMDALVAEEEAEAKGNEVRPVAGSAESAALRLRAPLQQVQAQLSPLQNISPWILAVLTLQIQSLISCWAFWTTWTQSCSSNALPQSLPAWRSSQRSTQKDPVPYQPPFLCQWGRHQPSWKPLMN
In short: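 HepG2 cells transiently transfected with multiple cis-element reporter units report endogenous TF activity; 24 h exposure, then reporter mRNA measured by RT-PCR, 6-FAM labelling, HpaI digestion and capillary electrophoresis. Bidirectional fitting versus DMSO.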

[6] = ATG_M_19_TRANS: Attagene TRANS-FACTORIAL HepG2 Assay for M19 Transcription Factor (Internal Marker) (AID 2282974); conditions: HepG2 Attagene TRANS-FACTORIAL M19 internal marker reporter
In short: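 Transfected HepG2 (GAL4-UAS MRTUs), 24 h compound, TriZol RNA, DNase-treated RT, reporter PCR, FAM label, HpaI digest, CE fluorescence; gain vs DMSO.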

[7] = ATG_GAL4_TRANS: Attagene TRANS-FACTORIAL HepG2 Assay for GAL4 (Internal Marker) (AID 2282976); conditions: HepG2 Attagene TRANS GAL4 internal marker reporter
In short: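 RT-PCR/capillary electrophoresis readout of reporter mRNA. HepG2, transient MRTU transfection (GAL4-UAS reporters), 24 h compound exposure. Background-control endpoint, positive direction vs DMSO baseline.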

[8] = biological target: Glucocorticoid receptor (Homo sapiens) (UniProt P04150); assay: ATG_GR_TRANS: Attagene TRANS-FACTORIAL HepG2 Assay for human Glucocorticoid Receptor (GR) (AID 2282978); conditions: HepG2 Attagene TRANS GR reporter, mRNA transcription;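 note: activators score as hits since higher reporter transcript over DMSO is fitted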
Chain of Glucocorticoid receptor (Homo sapiens) (P04150 whole entry, looked up): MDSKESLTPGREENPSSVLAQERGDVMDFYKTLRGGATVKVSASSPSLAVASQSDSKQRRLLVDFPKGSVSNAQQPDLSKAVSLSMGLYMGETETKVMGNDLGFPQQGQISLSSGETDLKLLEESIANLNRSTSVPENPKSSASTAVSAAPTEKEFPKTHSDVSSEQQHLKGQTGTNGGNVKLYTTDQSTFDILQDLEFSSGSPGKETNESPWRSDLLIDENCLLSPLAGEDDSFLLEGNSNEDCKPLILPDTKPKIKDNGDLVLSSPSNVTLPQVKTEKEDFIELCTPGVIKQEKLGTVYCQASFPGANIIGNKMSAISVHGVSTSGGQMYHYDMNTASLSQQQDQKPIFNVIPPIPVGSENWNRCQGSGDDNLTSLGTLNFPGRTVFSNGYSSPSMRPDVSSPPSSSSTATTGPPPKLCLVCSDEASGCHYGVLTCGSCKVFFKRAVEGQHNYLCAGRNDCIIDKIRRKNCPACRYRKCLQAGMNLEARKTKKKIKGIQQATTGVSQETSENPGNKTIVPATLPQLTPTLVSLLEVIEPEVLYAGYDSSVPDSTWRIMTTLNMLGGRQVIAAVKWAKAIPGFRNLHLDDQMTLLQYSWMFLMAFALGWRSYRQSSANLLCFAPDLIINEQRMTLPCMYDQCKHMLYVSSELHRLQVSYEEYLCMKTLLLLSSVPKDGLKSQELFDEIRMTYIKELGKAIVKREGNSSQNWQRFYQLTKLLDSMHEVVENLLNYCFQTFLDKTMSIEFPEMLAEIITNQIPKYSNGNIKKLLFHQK
In short: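 After 24 h incubation with test chemical, transfected HepG2 cells were lysed for RNA; reporter cDNA was amplified, FAM-labelled, HpaI-digested and sized on a capillary analyser. Signal gain relative to DMSO was scored.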

[9] = biological target: Oxysterols receptor LXR-alpha (Homo sapiens) (UniProt Q13133); assay: ATG_LXRa_TRANS: Attagene TRANS-FACTORIAL HepG2 Assay for human Liver X Receptor alpha (LXRa) (AID 2282980); conditions: HepG2 Attagene TRANS reporter, LXRa transactivation
Chain of Oxysterols receptor LXR-alpha (Homo sapiens) (Q13133 whole entry, looked up, the tested form may be a part): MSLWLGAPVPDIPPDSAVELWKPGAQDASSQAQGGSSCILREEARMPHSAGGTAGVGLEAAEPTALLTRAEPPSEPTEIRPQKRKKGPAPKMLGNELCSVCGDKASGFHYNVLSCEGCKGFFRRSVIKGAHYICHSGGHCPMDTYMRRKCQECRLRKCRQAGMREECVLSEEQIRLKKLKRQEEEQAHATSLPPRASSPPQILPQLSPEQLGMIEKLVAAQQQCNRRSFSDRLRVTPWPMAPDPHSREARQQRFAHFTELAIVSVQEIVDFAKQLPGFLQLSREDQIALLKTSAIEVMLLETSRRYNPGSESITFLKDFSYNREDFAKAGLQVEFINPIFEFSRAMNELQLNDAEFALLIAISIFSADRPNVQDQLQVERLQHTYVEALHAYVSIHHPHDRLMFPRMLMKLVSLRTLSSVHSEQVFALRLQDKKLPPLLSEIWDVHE
In short: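 Read-out: reporter transcript levels by RT-PCR plus capillary electrophoresis, fluorescence intensity. Transiently transfected HepG2, exogenous NR-GAL4 chimera, GAL4-UAS reporters; 24 h compound exposure. Activity = increase over DMSO negative control.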

[10] = biological target: Oxysterols receptor LXR-beta (Homo sapiens) (UniProt P55055); assay: ATG_LXRb_TRANS: Attagene TRANS-FACTORIAL HepG2 Assay for human Liver X Receptor beta (LXRb) (AID 2282981); conditions: HepG2 Attagene TRANS GAL4-LXRb reporter, mRNA
Chain of Oxysterols receptor LXR-beta (Homo sapiens) (P55055 whole entry, looked up, the tested form may be a part): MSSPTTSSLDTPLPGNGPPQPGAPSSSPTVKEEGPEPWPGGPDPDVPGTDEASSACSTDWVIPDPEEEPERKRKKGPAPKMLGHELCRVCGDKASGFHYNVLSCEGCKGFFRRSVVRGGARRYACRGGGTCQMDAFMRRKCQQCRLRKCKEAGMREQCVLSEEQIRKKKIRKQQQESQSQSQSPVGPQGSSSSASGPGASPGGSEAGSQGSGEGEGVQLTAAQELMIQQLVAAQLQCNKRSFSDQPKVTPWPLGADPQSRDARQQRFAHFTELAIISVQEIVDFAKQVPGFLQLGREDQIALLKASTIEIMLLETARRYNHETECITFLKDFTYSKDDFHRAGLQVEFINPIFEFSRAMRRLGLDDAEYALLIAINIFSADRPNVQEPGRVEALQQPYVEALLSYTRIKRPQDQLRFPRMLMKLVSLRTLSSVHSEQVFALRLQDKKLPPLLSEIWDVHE
In short: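 Transient transfection HepG2 (multiplexed RTUs, GAL4-UAS); NR-Gal4 chimera; 24 h exposure; RNA → RT-PCR → 6-FAM primer extension → HpaI → CE; increase vs DMSO.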

[11] = biological target: Hepatocyte nuclear factor 4-alpha (Homo sapiens) (UniProt P41235); assay: ATG_HNF4a_TRANS: Attagene TRANS-FACTORIAL HepG2 Assay for human Hepatocyte Nuclear Factor 4 alpha (HNF4a) (AID 2282982); conditions: HepG2 HNF4a transactivation reporter, mRNA readout
Chain of Hepatocyte nuclear factor 4-alpha (Homo sapiens) (P41235 whole entry, looked up, the tested form may be a part): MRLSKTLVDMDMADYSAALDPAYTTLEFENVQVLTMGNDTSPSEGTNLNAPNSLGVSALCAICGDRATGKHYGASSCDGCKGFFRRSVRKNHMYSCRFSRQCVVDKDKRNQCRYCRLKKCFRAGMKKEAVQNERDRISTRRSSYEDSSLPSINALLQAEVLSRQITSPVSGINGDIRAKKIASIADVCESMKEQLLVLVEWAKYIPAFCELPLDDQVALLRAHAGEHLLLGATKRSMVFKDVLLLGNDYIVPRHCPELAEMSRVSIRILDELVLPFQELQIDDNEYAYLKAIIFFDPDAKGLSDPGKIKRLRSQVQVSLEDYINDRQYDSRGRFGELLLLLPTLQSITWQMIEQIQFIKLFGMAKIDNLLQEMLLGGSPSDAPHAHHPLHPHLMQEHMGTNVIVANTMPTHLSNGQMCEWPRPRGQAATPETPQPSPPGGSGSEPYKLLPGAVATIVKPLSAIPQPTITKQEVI
In short: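 Readout is fluorescent reporter-transcript fragments resolved by capillary electrophoresis after RT-PCR from HepG2 cells dosed for 24 h. Cells carried transfected GAL4-UAS reporter constructs measuring exogenous NR-GAL4 chimera activity; DMSO served as baseline.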

[12] = ATG_M_06_TRANS: Attagene TRANS-FACTORIAL HepG2 Assay for M06 Transcription Factor (Internal Marker) (AID 2282983); conditions: HepG2 Attagene TRANS M06 internal marker reporter
In short: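 After a 24 h chemical treatment of transfected HepG2, RNA underwent DNase I treatment, reverse transcription and reporter-specific PCR; labelled, HpaI-digested products were sized by capillary electrophoresis. Signal increase relative to DMSO defined activity.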

[13] = ATG_M_32_TRANS: Attagene TRANS-FACTORIAL HepG2 Assay for M32 Transcription Factor (Internal Marker) (AID 2282984); conditions: HepG2 Attagene TRANS M32 internal marker reporter;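 note: transcript level of a background control reporter unit measured by RT-PCR and capillary electrophoresis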
In short: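 Measures reporter mRNA induction in human HepG2 liver cells after 24 h chemical treatment. Transcripts from transiently transfected GAL4-UAS reporter units are amplified, fluorescently labelled and sized by capillary electrophoresis; gain of signal relative to DMSO.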

[14] = biological target: Nuclear receptor subfamily 4 group A member 2 (Homo sapiens) (UniProt P43354); assay: ATG_NURR1_TRANS: Attagene TRANS-FACTORIAL HepG2 Assay for human Nuclear Receptor Related Protein 1 (NURR1) (AID 2282985); conditions: HepG2 Attagene TRANS reporter, mRNA readout
Chain of Nuclear receptor subfamily 4 group A member 2 (Homo sapiens) (P43354 whole entry, looked up, the tested form may be a part): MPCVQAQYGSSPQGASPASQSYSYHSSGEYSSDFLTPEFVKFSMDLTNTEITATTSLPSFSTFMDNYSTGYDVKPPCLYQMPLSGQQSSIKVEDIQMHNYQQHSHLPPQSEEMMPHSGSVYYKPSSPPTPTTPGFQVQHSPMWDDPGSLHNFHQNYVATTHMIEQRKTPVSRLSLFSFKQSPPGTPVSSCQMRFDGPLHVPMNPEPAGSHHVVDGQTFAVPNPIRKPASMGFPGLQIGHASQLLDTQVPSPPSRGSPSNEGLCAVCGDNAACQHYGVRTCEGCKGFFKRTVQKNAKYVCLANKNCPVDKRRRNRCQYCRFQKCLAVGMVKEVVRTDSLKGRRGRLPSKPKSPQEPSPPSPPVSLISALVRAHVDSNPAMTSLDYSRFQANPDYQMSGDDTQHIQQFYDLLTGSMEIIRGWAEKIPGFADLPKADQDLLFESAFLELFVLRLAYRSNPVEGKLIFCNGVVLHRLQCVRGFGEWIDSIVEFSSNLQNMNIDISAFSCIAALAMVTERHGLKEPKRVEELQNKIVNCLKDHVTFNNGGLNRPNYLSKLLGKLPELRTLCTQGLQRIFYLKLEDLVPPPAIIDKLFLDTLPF
In short: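 Transient transfection of HepG2, human liver cells, with multiple GAL4-UAS reporter transcription units. Cells dosed 24 h, RNA isolated, reverse-transcribed, PCR-amplified, FAM-labelled, HpaI-digested, sized by capillary electrophoresis. DMSO served as negative control.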

[15] = biological target: Transcriptional activator Myb (Homo sapiens) (UniProt P10242); assay: ATG_Myb_CIS: Attagene CIS-FACTORIAL HepG2 Assay for human Myeloblastosis (Myb) Proto-Oncogene Transcription Factor (AID 2282986; active = hit-call score of the fitted dose curve at least 0.9, where 1 is the maximum; inactive = score below 0.9); conditions: HepG2 Attagene CIS-FACTORIAL Myb reporter transcription; actives raise or lower the signal
Chain of Transcriptional activator Myb (Homo sapiens) (P10242 whole entry, looked up): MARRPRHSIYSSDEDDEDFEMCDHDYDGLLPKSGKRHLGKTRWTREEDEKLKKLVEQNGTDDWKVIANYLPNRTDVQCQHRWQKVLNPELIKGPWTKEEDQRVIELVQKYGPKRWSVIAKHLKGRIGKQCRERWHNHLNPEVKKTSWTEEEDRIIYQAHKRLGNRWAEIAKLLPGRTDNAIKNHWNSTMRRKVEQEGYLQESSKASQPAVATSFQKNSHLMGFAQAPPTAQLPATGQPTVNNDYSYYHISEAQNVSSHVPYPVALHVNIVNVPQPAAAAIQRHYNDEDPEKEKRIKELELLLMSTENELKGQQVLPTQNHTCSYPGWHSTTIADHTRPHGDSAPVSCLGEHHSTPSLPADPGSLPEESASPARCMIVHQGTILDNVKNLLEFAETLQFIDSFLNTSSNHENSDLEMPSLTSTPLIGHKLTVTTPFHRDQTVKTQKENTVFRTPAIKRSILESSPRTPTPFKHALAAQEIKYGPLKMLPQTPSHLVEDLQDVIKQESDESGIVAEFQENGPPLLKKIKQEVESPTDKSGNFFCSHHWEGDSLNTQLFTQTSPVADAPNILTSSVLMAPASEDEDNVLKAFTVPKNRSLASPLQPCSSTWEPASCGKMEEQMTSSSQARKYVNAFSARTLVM
In short: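 After 24 h of compound dosing, total RNA from transfected HepG2 cells is reverse-transcribed and the reporter sequences amplified, labeled and separated by capillary electrophoresis. Values come from bidirectional fitting against DMSO.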

[16] = ATG_VDRE_CIS: Attagene CIS-FACTORIAL HepG2 Assay for human Vitamin D Receptor Element (VDRE) (AID 2282968; active = hit-call score of the fitted dose curve at least 0.9, where 1 is the maximum; inactive = score below 0.9); conditions: HepG2 VDRE cis-reporter transcription, actives raise or lower the signal
In short: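 Reporter mRNA induction, quantified by capillary electrophoresis of fluorescently labelled RT-PCR products, was read 24 h after dosing HepG2 cells carrying transiently transfected cis-regulated reporter units; gain or loss relative to DMSO.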

[17] = biological target: Nuclear receptor subfamily 1 group I member 3 (Homo sapiens) (UniProt Q14994); assay: ATG_CAR_TRANS: Attagene TRANS-FACTORIAL HepG2 Assay for human Constitutive Androstane Receptor (CAR) (AID 2282969); conditions: HepG2 Attagene TRANS-FACTORIAL CAR reporter;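 note: activators raise reporter mRNA above DMSO so AC50 marks induction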
In short: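 Readout is reporter mRNA induction, quantified by fluorescent primer extension and capillary electrophoresis after RT-PCR. Cells were HepG2 transiently carrying chimeric NR-Gal4 constructs with GAL4-UAS reporters, treated for 24 h; activity scored upward from DMSO.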

[18] = biological target: Bile acid receptor (Homo sapiens) (UniProt Q96RI1); assay: ATG_FXR_TRANS: Attagene TRANS-FACTORIAL HepG2 Assay for Farnesoid X Receptor (FXR) (AID 2282979); conditions: HepG2 Attagene TRANS FXR-GAL4 reporter transcription;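 note: hits raise reporter mRNA above DMSO so AC50 marks FXR activation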
In short: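 Read-out: fluorescent reporter transcripts quantified by capillary electrophoresis after RT-PCR of total RNA. Source cells were HepG2 transiently carrying chimeric NR-GAL4 plus GAL4-UAS reporter units, dosed 24 h. Activity fitted upward relative to DMSO baseline.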

[19] = biological target: Steroid hormone receptor ERR1 (Homo sapiens) (UniProt P11474); assay: ATG_ERRa_TRANS: Attagene TRANS-FACTORIAL HepG2 Assay for human Estrogen-Related Receptor alpha (ERRa) (AID 2282971); conditions: HepG2 Attagene TRANS reporter, ERRa transactivation
Chain of Steroid hormone receptor ERR1 (Homo sapiens) (P11474 whole entry, looked up, the tested form may be a part): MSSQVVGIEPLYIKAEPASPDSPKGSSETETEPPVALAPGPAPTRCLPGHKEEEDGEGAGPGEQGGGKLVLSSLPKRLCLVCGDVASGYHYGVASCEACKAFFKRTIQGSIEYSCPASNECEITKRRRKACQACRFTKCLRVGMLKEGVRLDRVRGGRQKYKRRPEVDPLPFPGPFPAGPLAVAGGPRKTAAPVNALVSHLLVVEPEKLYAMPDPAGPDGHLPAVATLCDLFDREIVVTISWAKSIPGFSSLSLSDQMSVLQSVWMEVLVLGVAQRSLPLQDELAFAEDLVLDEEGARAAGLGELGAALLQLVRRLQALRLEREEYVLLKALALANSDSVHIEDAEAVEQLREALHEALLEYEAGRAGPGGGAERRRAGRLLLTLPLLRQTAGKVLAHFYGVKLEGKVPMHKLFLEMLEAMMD
In short: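 Transfected HepG2, 24 h dosing, ERRa-Gal4 chimera driving GAL4-UAS reporter. Readout: reporter mRNA via RT-PCR plus capillary electrophoresis (fluorescence). Positive direction vs DMSO control.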

[20] = biological target: Estrogen-related receptor gamma (Homo sapiens) (UniProt P62508); assay: ATG_ERRg_TRANS: Attagene TRANS-FACTORIAL HepG2 Assay for human Estrogen-Related Receptor gamma (ERRg) (AID 2282977); conditions: HepG2 Attagene TRANS reporter, ERRg transactivation;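 note: hits increase reporter signal over DMSO so potencies reflect activators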
In short: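 Transfect HepG2 with multiple GAL4-UAS reporter transcription units; dose chemicals 24 h; isolate RNA, reverse-transcribe with oligo(dT), PCR-amplify, label with 6-FAM, digest with HpaI; size fragments by capillary electrophoresis. DMSO serves as negative control.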

Measured: AC50

O=C(O)Cc1cc(I)c(Oc2cc(I)c(O)c(I)c2)c(I)c1
active: [2] 67 µM | [5] 34.1 µM | [14] 23.6 µM
inactive: [1] | [2] | [3] | [4] | [5] | [6] | [7] | [8] | [9] | [10] | [11] | [12] | [13] | [15]

CC(O)C(=O)O (centres undefined)
not listed: [8] | [14] | [19] | [20]
inactive: all other assays above

ClC1=C(Cl)C(Cl)(Cl)C(Cl)=C1Cl
inactive: [1] | [2] | [3] | [6] | [8] | [9] | [10] | [11] | [12] | [13] | [14] | [15]
active: [1] 15.4 µM | [2] 15 µM | [16] 14.7 µM and 7.29 µM | [4] 15.1 µM and 11.1 µM | [5] 13.4 µM and 7.05 µM | [15] 13.6 µM

CCCCCCCCCCCCCC[N+](C)(C)C
inactive: [2] | [3] | [16] | [4] | [19] | [5] | [6] | [7] | [20] | [18] | [12] | [13] | [15]
active: [1] 17.2 µM and 7.58 µM | [19] 25.7 µM | [5] 6.33 µM | [11] 43.7 µM and 40.9 µM | [14] 26.9 µM
